Several values for one entry are separate records, joined by “and”; a condition that tells them apart may be missing. Identical values can stand only once. Inconclusive results are not listed. A call without a number means that no potency is given here. Some compounds were tested as several samples or in several runs, with calls that do not always agree. Activity calls are given as the source filed them. Calls come from the whole dose curve.
Potency is the fitted concentration of half-maximal effect.

The experiment is described as follows: qHTS assay for small molecule agonists of the p53 signaling pathway - cell viability (AID 651633).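 For activity change, negative = cytotoxicity: p53RE-bla HCT reporter cells with a stable beta-lactamase p53 reporter.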 Note: nearly all actives have a fitted effect of over 30% in size. The settings on record: p53RE-bla HCT-116 viability, ATP luminescence, 16 h; series mostly up to 83.3 µM; activity change, negative = cytotoxicity: at the top concentration. The text has this: National Center for Advancing Translational Sciences [NCATS]
NIH Chemical Genomics Center [NCGC]
U.S. Environmental Protection Agency [EPA]
National Institutes of Environmental Health Sciences [NIEHS]
National Toxicology Program [NTP]
U.S. Food and Drug Administration [FDA]
p53, a tumor suppressor protein, is activated following cellular insult, including DNA damage and other cellular stresses. The activation of p53 regulates cell fate by inducing DNA repair, cell cycle arrest, apoptosis, or cellular senescence. The activation of p53, therefore, is a good indicator of DNA damage and other cellular stresses. […] The activation of the reporter gene under culture conditions can be detected by fluorescence intensity. This cell line was used to screen the Tox21 compound library in a 1536-well plate format and to identify agonists that activate the p53 signaling pathway.
Tox21 Assay Protocol Summary:
The p53RE-bla cells were dispensed at 4,000 cells/5 ul/well in 1536-well black wall/clear bottom plates using a Multidrop dispenser. After the assay plates were incubated at a 37 C/5% CO2 incubator for 5 hours, 23 nL of compounds dissolved in DMSO, positive controls or DMSO only was transferred to the assay plate by a pin tool. The plates were incubated at 37 C for 16 hours. After 1 uL of LiveBLAzerTM B/G FRET substrate was added using a Flying Reagent Dispenser, the plates were incubated at room temperature for 2 hours, and fluorescence intensity was measured by an Envision plate reader.
For cell viability readout that measures cytotoxicity, 4 ul/well of CellTiter-Glo reagent was added into the assay plates using a Flying Reagent Dispenser. After 30 min incubation at room temperature, the luminescence intensity in the plates was measured using a ViewLux plate reader.
For orientation: qHTS replaces the single test concentration by a dilution series.
As to `CN(CCOc1ccc(CC2SC(=O)NC2=O)cc1)c1ccccn1` (stereo not given), the Potency result is “inactive”. Same read-out and setting: with `CNC[C@H](O)[C@@H](O)[C@H](O)[C@H](O)CO` the entry was “inactive”; with `O=Nc1ccc(O)cc1`, “inactive”; with `O=C(O)c1cc(-c2ccccc2)nc2ccccc12`, “inactive”. Still for that read-out and setting: with `CC1=CC[C@H]2C[C@@H]1C2(C)C` the entry was “inactive”; with `CCCCCCCCCCCCN`, “inactive and 27.3 µM (active)”; with `CS(=O)(=O)Nc1ccc([N+](=O)[O-])cc1Oc1ccccc1`, “inactive”. On to `CCOC(=O)/C=C\C(=O)OCC`, for which the Potency entry was “inactive”.

As for `CCc1ccc(O)cc1`, the Potency result was “inactive”.

As for `Cc1ccc(C)c(C)c1`, the Potency entry was “inactive”. Regarding `COCC(C)O` (stereo not given), the Potency result was “inactive”.

On to `C=CC(=O)OCCCCCCCC(C)C`, for which the Potency entry was “inactive”. On to `CCCCNC(N)=O`, for which the Potency entry is “inactive”. On the same count and under the same terms, with `O=C(Oc1ccccc1)c1ccc(O)cc1` the entry was “inactive”; with `CC1(C)CC(N=C=O)CC(C)(CN=C=O)C1` (stereo not given), “inactive”; with `Cc1cc(O)c2c(c1)C(=O)c1cc(O)cc(O)c1C2=O`, “inactive and 61.1 µM (active)”. The same measure, in the same setting: with `CC1(C)O[C@@H]2C[C@H]3[C@@H]4C[C@H](F)C5=CC(=O)CC[C@]5(C)[C@H]4[C@@H](O)C[C@]3(C)[C@]2(C(=O)CO)O1` the entry was “inactive”; with `CC(=O)Nc1ccc(C(=O)O)cc1`, “inactive”; with `NCCc1ccc(O)c(O)c1`, “inactive”. For the molecule `CC(C)(C)C(=O)C1C(=O)c2ccccc2C1=O`, the Potency entry is “inactive”. On the same count and under the same terms, for `S=c1nc[nH]c2nc[nH]c12` the value was 1.88 µM (active) and 1.19 µM (active). Same read-out and setting: for `C=C(C)C(=O)OCCC[Si](OC)(OC)OC` the value was “inactive”; for `O=S(=O)(O)c1cc(S(=O)(=O)O)c2c(N=Nc3ccccc3)c(O)ccc2c1`, “inactive”; for `Nc1c(S(=O)(=O)O)cc(Br)c2c1C(=O)c1ccccc1C2=O`, “inactive”. `C=C1CC[C@H](O)CC1=C/C=C1\CCC[C@]2(C)[C@@H]([C@H](C)/C=C/[C@H](C)C(C)C)CC[C@@H]12`: the Potency is 54 µM (active) and 68.6 µM (active). The same measure, in the same setting: with `CCCCOCCOCCOC(=O)CCCCC(=O)OCCOCCOCCCC` the entry was “inactive”; with `O=C(O)c1ccc([N+](=O)[O-])cc1`, “inactive”. The same measure, in the same setting: with `CC(C)(N=C=O)c1cccc(C(C)(C)N=C=O)c1` the entry was “inactive”; with `OCC1CCCO1` (stereo not given), “inactive”.

For the molecule `O=S(=O)(O)CCS`, the Potency entry was “inactive”.

On to `CC1COc2ccccc2N1C(=O)C(Cl)Cl` (stereo not given), for which the Potency entry was “inactive”. Still for that read-out and setting: for `Oc1ccc(OCc2ccccc2)cc1` the value was “inactive”.

With `CCc1ccccc1O`, the Potency entry is “inactive”. The same measure, in the same setting: with `CCCCCCCCCC(=O)O` the entry was “inactive”. On to `C=C(C)C(=O)OCCCCCCCCCCCC`, for which the Potency result was “inactive”.

`CC1Cc2ccccc2N1NC(=O)c1ccc(Cl)c(S(N)(=O)=O)c1` (stereo not given): the Potency entry is “inactive”. Same read-out and setting: for `CCCCOCCO` the value was “inactive”; for `Oc1c(Cl)cc(Cl)c(Cl)c1Cl`, “inactive and 61.1 µM (active)”. On to `CC(C)(CO)COC(=O)C(C)(C)CO`, for which the “activity change, negative = cytotoxicity” value was 0.365% (inactive). Take `CCOC(=O)C1OC1c1ccccc1` (stereo not given): the Potency entry is “inactive”.
